# Compound activity as filed in PubChem BioAssay.
# The list is not random: actives were taken first. Their share in the collection is about 4.7%.
# tim10-1 inh = tim10-1 yeast growth inhibition; S. cerevisiae tim10-1 ts strain growth, BacTiter-Glo, 24 h; inhibition, % at 20 µM; 330,000 compounds, 2.2% hits; AID 463190;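 active = inhibition of at least 40%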;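 also: mutant grown at 25 °C; 0% = DMSO wells with yeast and 100% = wells holding no yeast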
# TIM10 inh = growth inhibitors of TIM10 yeast strain | S. cerevisiae TIM10 strain growth, BacTiter-Glo luminescence, 24 h | AID 463195 | 330,000 compounds, 1.4% hits | inhibition, % at 10 µM;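 active = inhibition of 40% or more at the single tested concentration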;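 also: wild-type TIM10 isogenic control strain grown at permissive 25 °C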
# Calb FLC = affects C. albicans growth with fluconazole. C. albicans CaCi-2 (fluconazole-resistant clinical isolate) + fluconazole, Alamar Blue growth, 48 h. growth inhibition, % (concentration not given with the values). 300,000 compounds, 0.57% hits. AID 1979;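 active = growth inhibition above about 58% in most replicates, limit read from the data, passing the limit was not always enough; inconclusive = exactly half the replicates above a set limit; inactive = most replicates below a set limit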;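 also: all wells also contain fluconazole at 8 µg/ml as a sub-toxic cotreatment; 0% = median of DMSO wells and 100% = median of geldanamycin control wells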
# SKKanGAS inh = blocks kanamycin growth of S. pyogenes SKKanGAS strain. BacTiter-Glo, 6 h. inhibition, % at 7.5 µM. 300,000 compounds, 1.3% hits. AID 1662;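 active = mean replicate score, as percent of positive control median, at least 50; inconclusive = mean below 50 but one replicate at or above 50; inactive = mean and every replicate below 50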;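 also: strain carries kanamycin resistance gene driven by streptokinase promoter and grows in 40 µg/ml kanamycin; loss of luminescence reflects streptokinase promoter inhibition or plain growth inhibition; 0% = median of DMSO wells and 100% = positive control at its reference dose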
# tim23-1 inh = growth inhibitors of tim23-1 mutant yeast; S. cerevisiae tim23-1 growth, BacTiter-Glo luminescence, 24 h; 330,000 compounds, 1.3% hits; AID 463212; inhibition, % at 20 µM;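 active = growth inhibition of the mutant yeast at or above 50%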;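 also: temperature-sensitive mutant grown at 25 °C; plate controls were DMSO-treated mutant yeast for no effect and medium wells lacking yeast for full effect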
# PfHsp90 yeast 2 = reduces growth (ATP signal) of yeast expressing P. falciparum Hsp90; S. cerevisiae expressing PfHsp90, BacTiter-Glo ATP, 48 h; yeast lacking PDR1 and PDR3 efflux regulators; inhibition, % at 9.4 µM; 310,000 compounds, 0.32% hits;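 active = every replicate shows inhibition above about 80%, whatever the replicate mean, limit read from the data; inconclusive = mean inhibition reaches the set limit but some replicate falls short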;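 also: 0% = DMSO neutral controls and 100% = 20 µM radicicol positive controls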
# tim10-1 conf = confirmation of tim10-1 mutant yeast growth inhibitors | S. cerevisiae tim10-1 ts strain growth, BacTiter-Glo, 24 h | shares compounds with tim10-1 inh | inhibition, % at 20 µM | 7,400 compounds, 56% hits;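 active = inhibition of yeast growth at or above a set limit in either of two repeat tests at 20 µM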;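 also: tim10-1 mutant grown at permissive 25 °C to find synthetic lethal compounds; 0% = DMSO yeast wells and 100% = medium wells without yeast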
# tim10 confirm = confirmation of TIM10 yeast growth inhibitors | shares compounds with TIM10 inh | S. cerevisiae tim10 strain growth, BacTiter-Glo luminescence, 24 h | inhibition, % at 10 µM | 4,600 compounds, 63% hits | AID 463215;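 active = inhibition of yeast growth at or above a set limit in either of two replicates at 10 µM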;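 also: this counterscreen used the strain with wild-type TIM10; 0% = yeast with DMSO and 100% = medium wells lacking yeast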
# tim23-1 conf = tim23-1 yeast growth inhibition, confirmed; shares compounds with tim23-1 inh; S. cerevisiae tim23-1 growth, BacTiter-Glo luminescence, 24 h; inhibition, % at 20 µM; 4,400 compounds, 83% hits; AID 463218;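 active = inhibition above about 39% in either of two replicate wells at 20 µM, limit read from the data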;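 also: temperature-sensitive tim23-1 mutant grown at 25 °C; 0% = DMSO wells with yeast and 100% = medium wells without yeast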
# * = called active by the depositor; ? = inconclusive; · = not tested or not shown.
SMILES,tim10-1 inh,TIM10 inh,Calb FLC,SKKanGAS inh,tim23-1 inh,PfHsp90 yeast 2,tim10-1 conf,tim10 confirm,tim23-1 conf
Nc1c2c(nc3sc4c(c13)CCCC4)CCCC2,24,48*,4,7,49,1,·,38*,·
Oc1c(Br)c(Br)c(Br)c(Br)c1Br,52*,49*,·,·,66*,-31,65*,44*,58*
CC(C)=CCc1c(O)cc2c(c1O)C(=O)CC(c1ccc(O)cc1)O2 (stereo not given),54*,46*,3,50*,60*,59,35*,57*,59*
C[C@]12CCC3C(CC[C@H]4C[C@@H](O)CC[C@]34C)C1C[C@@H](Br)[C@H]2O (stereo not given in full),-66,-81,·,·,-7,·,·,·,·
CCC(=O)Nc1ccccc1,7,0,-2,-6,12,16,·,·,·
Clc1ccc(C(c2ccc(Cl)cc2)n2cc[n+](CC(OCc3ccc(Cl)cc3Cl)c3ccc(Cl)cc3Cl)c2)cc1 (stereo not given),93*,85*,·,·,88*,107*,90*,-9,77*
Cc1ccc(C[n+]2c(-c3ccc(C)cc3)cc(-c3ccc(C)cc3)cc2-c2ccc(C)cc2)cc1,50*,58*,3,106*,56*,?,43*,50*,60*
Cc1cc(N(CCCl)CCCl)ccc1C=NNC(=O)Cc1cc(=O)oc2cc(O)ccc12,·,·,·,·,·,-10,·,·,·
COCCCn1c(-c2ccc(OC)cc2)cc(C(=O)NC2CCCCCCC2)c1C,54*,41*,-4,10,39,-36,42*,-21,·
CCOC(=O)C1(CCc2ccccc2)CCN(Cc2cccc3cnccc23)CC1,20,-10,-3,6,7,-16,·,·,·
C=C1C(=O)O[C@H]2C[C@@H](C)[C@@H]3C=CC(=O)[C@@]3(C)C[C@H]12,48*,46*,69,-4,42,·,47*,51*,·
Oc1ccccc1Cl,-12,6,·,·,-1,21,·,·,·
O=C1C(=O)c2ccccc2-c2ccccc21,85*,92*,·,86*,77*,?,85*,98*,77*
COc1ccc(N/N=C/c2c(O)n(-c3ccc(C)c(C)c3)c(=O)[nH]c2=O)cc1,3,-21,0,-2,-55,6,·,·,·
CCCCCn1c(=O)c(C(=O)Nc2ccccc2C)c(O)c2ccccc21,-5,-10,-3,-2,1,5,·,·,·
COC(=O)C1=C(c2c(C)noc2C)C[C@@H]2CC[C@H]1N2C(=O)NCC1CC1,23,5,·,·,1,0,·,·,·
Cc1ccccc1CCNCc1cc2cccc(C)c2[nH]c1=O,-2,-9,0,-2,-2,4,·,·,·
O=C1c2ccccc2C(=O)N1Cc1nc2ccccc2c(=O)n1-c1ccc(Br)cn1,59*,57*,-6,8,69*,-1,55*,59*,58*
O=C1NC(=O)C(=Cc2ccc(-c3ccc(Cl)cc3)o2)C(=O)N1,45*,20,-6,-2,54*,23,8,·,55*
O=C1/C(=C/c2cccc([N+](=O)[O-])c2)N2CCC1CC2,7,16,-5,-2,27,32,·,·,·
CCOC(=O)C(O)(c1ccc(NC(=O)c2ccc(Cl)c(Cl)c2)cc1)C(F)(F)F (stereo not given),43*,39,17,-6,57*,-9,34*,·,50*
CCOC(=O)c1ccc(N2C(=O)CC(N3CCC(C#N)(c4ccccc4)CC3)C2=O)cc1 (stereo not given),38,42*,-4,6,42,12,·,33*,·
C=C1C(=O)O[C@@H]2C[C@@H](C)[C@@H]3C=CC(=O)[C@@]3(C)[C@@H](OC(=O)CC(=O)O[C@H]3[C@@H]4C(=C)C(=O)O[C@@H]4C[C@@H](C)[C@@H]4C=CC(=O)[C@]43C)[C@H]12,7,14,27,-9,13,6,·,·,·
CC1(C)C[C@H]2C=C(C=O)[C@]3(C=O)C[C@]3(C)[C@H]2C1,-5,50*,-16,0,-56,·,·,61*,·
Cn1c(O)c(/C=N/NC(=O)c2ccncc2)c(=O)[nH]c1=S,5,12,-2,1,6,·,·,·,·
SMILES,tim10-1 inh,TIM10 inh,Calb FLC,SKKanGAS inh,tim23-1 inh,PfHsp90 yeast 2,tim10-1 conf,tim10 confirm,tim23-1 conf
COc1ccccc1OP(=O)(Nc1ccc(Br)cc1)Oc1ccccc1OC,8,14,0,2,15,-25,·,·,·
CN1[C@@H]2CCC[C@H]1CC(=O)C2,·,·,·,·,·,8,·,·,·
COC(=O)C(O)(c1ccc(NC(=S)NC(=O)c2ccccc2)cc1)C(F)(F)F (stereo not given),41*,46*,14,-2,48,·,27,33*,·
Cn1c(=O)c2c(nc(-c3ccc(N(CCCl)CCCl)cc3)n2C)n(C)c1=O,·,·,·,·,·,-5,·,·,·
Cn1cnc(CCN)c1,22,40*,-10,-1,3,-18,·,23,·
Cc1ccc2cc(C=C(C#N)C#N)c(Cl)nc2c1,48*,46*,1,2,80*,11,31*,-8,76*
CCCCCn1c(=O)c(C(=O)Nc2cc(C)ccn2)c(O)c2ccccc21,-26,-15,4,3,12,-7,·,·,·
COc1ccccc1NP1(=O)OCC(C)([N+](=O)[O-])CO1 (stereo not given),·,·,·,·,·,2,·,·,·
COc1ccc(OC)c(N2C(=O)NC(=O)/C(=C/c3ccc([N+](=O)[O-])s3)C2=O)c1,72*,89*,-6,-1,32,105*,70*,35*,·
CCOC(=O)c1c(-n2c(C)cc(/C=C3\C(=O)NC(=O)N(C)C3=O)c2C)sc2c1CCCC2,32,32,23,24,39,-8,·,·,·
CN(C)c1ccc(C(=O)c2ccc(N(C)C)cc2)cc1,40*,48*,17,-8,40,-3,20,21,·
O=c1cccc2n1CC1CC2CN(c2ncnc3c2cnn3-c2ccc(Cl)cc2)C1 (stereo not given),40,44*,-3,-1,35,-7,·,10,·
NC(N)=Nc1ccc2[nH]c3c(c2c1)C[C@@]1(O)[C@H]2Cc4ccc(O)c5c4[C@@]1(CCN2CC1CC1)C3O5 (stereo not given in full),-18,-23,·,·,-64,·,·,·,·
CC1=C(C)CC2(C(=O)NC(=S)NC2=O)C(C)C1 (stereo not given),·,·,·,·,·,-2,·,·,·
Cc1c(C(=O)Nc2ccccc2)cc(-c2ccccc2)n1CCCN1CCOCC1,26,27,3,0,37,·,·,·,·
